Experimental data from PubChem BioAssay (NCI).
Compounds without any hit were thinned out: in the full panel of roughly 83,000, 20% have a hit.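 Compound tested at a single concentration for 48 hours in 96-well plates; a percent growth value below 10 was scored as active.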 Values without a mark were called inactive. The source made the active and inactive calls.

Key:
Test in all cases: NCI-60 one-dose screen, 48 h (100 = growth as untreated, 0 = no growth, -100 = all killed)
Details in all cases: 10 µM unless noted
NCI-H23 lung = tested on: NCI-H23 lung
NCI-H226 lung = tested on: NCI-H226 lung
NCI-H322M lung = tested on: NCI-H322M lung
HOP-62 NSCLC = tested on: HOP-62 NSCLC
NCI-H460 lung = tested on: NCI-H460 lung
HOP-92 NSCLC = tested on: HOP-92 NSCLC
NCI-H522 lung = tested on: NCI-H522 lung
A549/ATCC NSCLC = tested on: A549/ATCC NSCLC
786-0 renal = tested on: 786-0 renal
COLO 205 colon = tested on: COLO 205 colon
DU-145 prostate = tested on: DU-145 prostate
K-562 leukemia = tested on: K-562 leukemia
MALME-3M melanoma = tested on: MALME-3M melanoma
MDA-MB-231 breast = tested on: MDA-MB-231 breast
RXF 393 renal = tested on: RXF 393 renal
SF-268 CNS = tested on: SF-268 CNS
SF-295 CNS = tested on: SF-295 CNS
SF-539 CNS = tested on: SF-539 CNS
UACC-257 melanoma = tested on: UACC-257 melanoma
M14 melanoma = tested on: M14 melanoma

| Compound | growth (NCI-H23 lung) | growth (NCI-H226 lung) | growth (NCI-H322M lung) | growth (HOP-62 NSCLC) | growth (NCI-H460 lung) | growth (HOP-92 NSCLC) | growth (NCI-H522 lung) | growth (A549/ATCC NSCLC) | growth (786-0 renal) | growth (COLO 205 colon) | growth (DU-145 prostate) | growth (K-562 leukemia) | growth (MALME-3M melanoma) | growth (MDA-MB-231 breast) | growth (RXF 393 renal) | growth (SF-268 CNS) | growth (SF-295 CNS) | growth (SF-539 CNS) | growth (UACC-257 melanoma) | growth (M14 melanoma) |
| --- | --- | --- | --- | --- | --- | --- | --- | --- | --- | --- | --- | --- | --- | --- | --- | --- | --- | --- | --- | --- |
| Clc1ccc(Sc2cnc(-c3ccccc3)o2)cc1 | 95.5% | 106% | 91.9% | 94.4% | 110% | 86.1% | 99.2% | 92% | 93.9% | 110% | 104% | 98.2% | 102% | 97.2% | 115% | 93.5% | 97.4% | 96% | 93.6% | 107% |
| COC(=O)c1c2c(c(C)[n+]([O-])c1C)C(=O)C=C(NCc1ccc(Br)cc1)C2=O | -44.8% (active) | -42.9% (active) | -14.9% (active) | -77.2% (active) | -53.8% (active) | -53.8% (active) | -44.8% (active) | -28.2% (active) | -8.26% (active) | -69.8% (active) | -87.7% (active) | 2.51% (active) | -97.9% (active) | -4.67% (active) | -46.1% (active) | -43.7% (active) | -97.9% (active) | -86.8% (active) | -80.6% (active) | -83.9% (active) |
| CNC(=O)c1c(NC(=O)c2ccc(C(F)(F)F)cc2)sc2c1CCC(=O)C2 | -5.25% (active) | 9.17% (active) | 29.5% | 14.5% | 4.57% (active) | -35.8% (active) | -26.1% (active) | – | 10.3% | -36.1% (active) | 29% | 7.84% (active) | -9.54% (active) | -37.1% (active) | -7.89% (active) | 9.61% (active) | -9.06% (active) | -58.6% (active) | 1.26% (active) | -11.6% (active) |
| O=C1/C(=C/c2ccc(-c3ccc(Br)cc3)o2)SC(=S)N1CCc1ccc(O)cc1 | 75.8% | 90.2% | 84.5% | 90.6% | 60.3% | 60% | 13.7% | – | 5.73% (active) | -27.8% (active) | 15.7% | 3.25% (active) | 73.5% | 82.9% | 80.5% | 44.4% | 100% | 86.5% | 77.4% | 50.9% |
| O=C(/C=C/c1ccccc1)c1cccc(OCCCOc2cccc(C(=O)/C=C/c3ccccc3)c2)c1 | 95.5% | 108% | 105% | 116% | 101% | 101% | – | 87.2% | 92.9% | 94.1% | 100% | 46.4% | 107% | 97.4% | 94.9% | 104% | 94.2% | 107% | 96.4% | 95% |
| C=C1CC[C@@H]2[C@](C)(COC(C)=O)[C@H](OC(C)=O)CC[C@@]2(C)[C@@H]1CC(Sc1ccccc1)C1=CCOC1=O (some centres not stated) | 24.5% | -9.88% (active) | 67.1% | -18.2% (active) | 21.7% | 24.5% | – | 26.6% | -31.2% (active) | -68.1% (active) | 16.4% | 3.95% (active) | 16.8% | 7.4% (active) | 5.01% (active) | 11.6% | 65.9% | -43.6% (active) | 29.4% | -4.19% (active) |
| N#C/C(=C\c1ccc(Br)cc1)n1nnc2ccc(F)cc21 | 16% | 2.99% (active) | 9.42% (active) | 31.4% | -35.9% (active) | 36.7% | – | 16.6% | -73.8% (active) | -12.9% (active) | 15.3% | 3.46% (active) | -22.6% (active) | -11.4% (active) | -41% (active) | 42.5% | 44% | -24.3% (active) | 6.2% (active) | -42.3% (active) |
| CN1C(=O)N(C)C2Nn3c(s/c(=C\c4ccc(C(F)(F)F)cc4)c3=O)=NC21 (configuration not stated) | 99.4% | 96.3% | 101% | 115% | 107% | 110% | – | 104% | 105% | 118% | 109% | 93.3% | 107% | 91.7% | 95.7% | 96.9% | 101% | 97.3% | 111% | 110% |
| O=C(N/N=C/c1ccc(F)cc1)c1ccc(C(F)(F)F)nc1Nc1cccc(C(F)(F)F)c1 | 11.3% | 9.45% (active) | -14.5% (active) | -14.1% (active) | -17.7% (active) | -25.2% (active) | -15.9% (active) | – | -29.7% (active) | 7.69% (active) | 17.9% | -6.25% (active) | 2.96% (active) | -11.5% (active) | -10.7% (active) | 9.8% (active) | -44.5% (active) | -0.388% (active) | -2.34% (active) | 19.9% |
| O=C1c2ccc3c4ccc5c6c(ccc(c7ccc(c2c37)C(=O)N1CCC[P+](c1ccccc1)(c1ccccc1)c1ccccc1)c64)C(=O)N(CCC[P+](c1ccccc1)(c1ccccc1)c1ccccc1)C5=O | 28.1% | 105% | 84.2% | 60.3% | 28% | 77.3% | – | 43.8% | 91.2% | 15.5% | 40.8% | 16.4% | -27.8% (active) | 59.6% | 95% | 57.6% | 42.5% | 47.4% | 21.5% | 18.8% |
| N#Cc1nn(-c2cc(=O)[nH]c3ccc(Cl)cc23)c(N)c1C#N | 104% | 99.4% | 91.9% | 87.2% | 114% | -79.6% (active) | 87.1% | – | 93.4% | 100% | 118% | -43.9% (active) | 91.9% | 108% | 107% | 113% | 97.6% | 96% | 87% | 93.7% |
| CN1CCN(Cc2ccc(NC(=O)c3cncc(C#Cc4cnc(N)c5ccccc45)c3)cc2C(F)(F)F)CC1 | -74.1% (active) | -91% (active) | -87.1% (active) | -74.7% (active) | -77.3% (active) | -74.4% (active) | – | -89.1% (active) | -79.6% (active) | -78.1% (active) | -97.6% (active) | -13.3% (active) | -88.6% (active) | -86.2% (active) | -96.2% (active) | -61.1% (active) | -87.4% (active) | -97.8% (active) | -90.1% (active) | -79.3% (active) |
| COC(=O)c1n[nH]c2ccc3nc(-c4cn[nH]c4C(F)(F)F)c4c(c3c12)CCCC4 | 56% | 51.6% | 45.1% | 46.9% | 29.3% | 30.9% | 23.6% | – | 35.5% | 3.9% (active) | 49.1% | 72.9% | 28.9% | 38.6% | 37.9% | 54.8% | 48.7% | 27.4% | 28.9% | 11% |
| Cc1ccc(NC(=S)NNC(=S)NNc2ccccc2)cc1C | 99.9% | 99.7% | 85.5% | 106% | 96.3% | 55.4% | 86.3% | – | 114% | 107% | 77.9% | 8.18% (active) | 102% | 104% | 96.3% | 55.1% | 109% | 103% | 98.6% | 115% |
| N#Cc1c(-c2ccccc2)cc(-c2ccccc2)n(CCCCCC(=O)Nc2ccccc2N)c1=O | 81.2% | 69.9% | 81.5% | 82.3% | 50.9% | 51.9% | 55.8% | – | 57.6% | 84% | 72.6% | 46.3% | 76.8% | 64.1% | 39% | 64.3% | 95.9% | 72.9% | 78.6% | 80.1% |
